Peg3 prom inh: Peg3 promoter activity inhibition; AID 588405; actives 1.7% (n = 360,000); HeLa PEG-Prom luciferase reporter, luminescence, overnight; inhibition, % at 20 µM;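 active = inhibition of at least 50% at 20 µM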
TWEAK-Fn14 inh: inhibitors of TWEAK-Fn14 interaction signaling | AID 1159606 | actives 2% (n = 360,000) | TWEAK-stimulated Fn14 reporter cells, luciferase luminescence, 8 h | inhibition, % at 10 µM; in the data active = inhibition above about 50%
CF NFkB block: blocks PAF-induced NF-kB reporter in cystic fibrosis cells. KKLEB NF-kB-GFP reporter, GFP fluorescence overnight. inhibition, % at 5 µM. actives 0.86% (n = 360,000). AID 588850;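 active = at least 50% inhibition at 5 µM, scaled per plate between neutral and stimulator controls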;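 also: PAF is a Pseudomonas aeruginosa culture filtrate used as stimulus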
KKLEB tox: reduces viability of KKLEB cystic fibrosis airway cells. KKLEB CF airway cells viability, ATPlite luminescence, overnight; active compounds read low; cells stimulated with P. aeruginosa culture filtrate. activity change (cytotoxicity), % at 5 µM. actives 0.36% (n = 360,000);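 active = corrected activity change at or below -50% at 5 µM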
TROY signal inh: blocks TROY-dependent signaling in reporter cells; Q293 LMP1-TROYcd NF-kB luciferase reporter, 4 h; inhibition, % at 10 µM; actives 0.98% (n = 360,000); AID 1347056;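 active = compounds whose plate-normalised and pattern-corrected inhibition of the luciferase reporter signal at the single screening dose is 50% or more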
HIF-2a inh: inhibitors of HIF-2a. 786-0 RCC cells HIF-2a reporter, luciferase luminescence, overnight. inhibition, % at 18.8 µM. actives 0.72% (n = 360,000). AID 624352;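 active = inhibition of the luminescence signal of 40% or more relative to plate controls, in a single-dose primary screen at 18.75 µM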
Mdm2 MdmX conf: Mdm2/MdmX (human) interaction inhibition, confirmed; SaOS-2 split-luciferase Mdm2/MdmX complementation, luminescence; shares compounds with HIF-2a inh; actives 99% (n = 740); AID 504601; inhibition, % at 8 µM;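 active = mean inhibition of the luminescence signal across two replicates at or above 26 percent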
HIF-2a conf: confirmation of HIF-2a inhibitors; 786-0 RCC cells, HIF-2a luciferase reporter luminescence, overnight; actives 56% (n = 1,800); shares compounds with HIF-2a inh; inhibition, % at 18.8 µM;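 active = mean inhibition across four replicates of at least 40 percent at the single tested concentration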
HIF-1a cs: HIF-1a inhibition counter-screen for HIF-2a hits; shares compounds with HIF-2a inh; MiaPaCa-2 HIF-1a luciferase reporter, desferoxamine, overnight; inhibition, % at 18.8 µM; actives 72% (n = 1,800); AID 651589;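 active = mean inhibition of the reporter signal across four replicates at the single tested dose of 50% or more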
Of the large screens only hits and unclear results are named; the others gave an inactive call (follow-up assays come after a bar, where shown). Rows were chosen to be rich in hits. Some 4% of all compounds tested hit in one or more screens of this group.

Cc1ccc(-n2nc3ccc(N)cc3n2)c(C)c1	TWEAK-Fn14 inh 87, HIF-2a inh 56 | HIF-2a conf 76 | HIF-1a cs inactive
CCCCn1c(=N)n(CC(=O)c2ccc(Br)s2)c2ccccc21	Peg3 prom inh 95, HIF-2a inh 50 | Mdm2 MdmX conf 103 | HIF-2a conf inactive | HIF-1a cs 98
COc1cccc(-n2c(SCC(=O)Nc3cc(C)on3)nc3c([nH]c4ccccc43)c2=O)c1	HIF-2a inh 39.4 | HIF-2a conf inactive | HIF-1a cs inactive
CC1=C(C(=O)OC2CCCCCCC2)C(c2cc3c(cc2Br)OCO3)CC(=O)N1 (configuration not stated)	none
O=C(O)C(Cc1ccc(O)cc1)N1C(=O)c2ccccc2C1=O (configuration not stated)	none
Cc1cc(C2(c3ccc(O)c(C)c3)C(=O)Nc3ccccc32)ccc1O	Peg3 prom inh 80.0, HIF-2a inh 44.9 | HIF-2a conf inactive | HIF-1a cs 69.3
COc1ccc(Nc2ncnc3scc(-c4ccc(OC)cc4)c23)cc1	HIF-2a inh 42 | HIF-2a conf inactive | HIF-1a cs 58
Cc1cccc(C(C)C)c1NC(=O)c1ccc(COc2ccc3c(C)cc(=O)oc3c2)cc1	none
O=C(Nc1ccc2c(c1)OCCO2)c1cc(F)c(F)cc1Cl	none
CCOc1ccc2nc(C)cc(Nc3ccc4c(c3)OCCO4)c2c1	Peg3 prom inh 88, HIF-2a inh 45 | HIF-2a conf inactive | HIF-1a cs inactive
C=CS(=O)(=O)N(Cc1ccccc1Br)[C@H](CO)Cc1ccccc1	Peg3 prom inh 84, TWEAK-Fn14 inh 51, HIF-2a inh 44 | HIF-2a conf inactive | HIF-1a cs 70
Oc1ccc2ccccc2c1/C=N/Nc1nnc(-c2ncc[nH]2)c2ccccc12	none | Mdm2 MdmX conf 92
CN1C(=O)C(C)(C)c2cc(S(=O)(=O)N(C)Cc3ccccc3)ccc21	none
Cc1cccc(Cn2ncc(Cl)c(Cl)c2=O)c1	none | Mdm2 MdmX conf 102.7
COc1cc2oc(=O)cc(-c3ccc(-c4ccc(CO)cc4)cc3)c2c(OC)c1OC	TWEAK-Fn14 inh 66, CF NFkB block 75 | Mdm2 MdmX conf 83
CCn1c(SCC(=O)Nc2cc(C)on2)nc2c(c1=O)SC(C)C2 (configuration not stated)	none
Cc1nc(NC(=O)c2ccccc2)sc1-c1cc(C(=O)O)nn1Cc1ccccc1	none
Cc1cc(C)n(CC(O)Cn2c3ccc(Cl)cc3c3cc(Cl)ccc32)c(=O)n1 (configuration not stated)	none
S=C(N/N=C/c1ccc2ncccc2c1)Nc1ccccc1	HIF-2a inh 48 | HIF-2a conf inactive | HIF-1a cs 63
